Source: the supplement of paper PMC10849652
Targets with a hit are over-represented here; the source holds about 7,900 in all. About 0.6% of all pairs of compound and target were hits.

How the values were obtained:
Assay in all cases: log2 fold change, soluble protein after heating vs DMSO (PISA); higher = thermal stabilisation; K562 cells, 10 uM, 30 min; active = over 0.2 and 3.5 SD of the protein, either way, in both replicates (recomputed)
IRAK-1-4 Inhibitor I = compound: C1COCCN1CCN2C3=CC=CC=C3N=C2NC(=O)C4=CC(=CC=C4)[N+](=O)[O-] [IRAK-1-4 Inhibitor I]
How it was run: (§1)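 Soluble protein was defined as the supernatant after 21,000xg for 90 min. It came from K562 cells at 2×10^6 cells/mL given 10 μM compound for 30 min, heated in aliquots for 3 min across 48°C-58°C, pooled, and extracted in PBS with 0.5% NP-40 at 4°C, and was quantified by TMTpro 16plex LC-MS/MS with equalised channel sums. Thermal stability against control samples, from duplicates, is reported as log2 fold change.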

ibrutinib = compound: C=CC(=O)N1CCC[C@@H](n2nc(-c3ccc(Oc4ccccc4)cc3)c3c(N)ncnc32)C1 [ibrutinib]
How it was run: as §1

[1] = compound: CC(=O)c1cnc2ccc(-c3cc(Cl)c(O)c(Cl)c3)nc2c1N[C@H]1CC[C@H](CN(C)C)CC1
How it was run: as §1

ralimetinib = compound: CC(C)(C)Cn1c(N)nc2ccc(-c3[nH]c(C(C)(C)C)nc3-c3ccc(F)cc3)nc21 [ralimetinib]
How it was run: as §1

[2] = compound: CC(C)(O)CC(=O)NCCn1ccc2ncnc(Nc3ccc(Oc4cccc(C(F)(F)F)c4)c(Cl)c3)c21
How it was run: as §1

[3] = compound: CC(C)C1=C2N=C(C=C(N2N=C1)NCC3=CC=CC=C3)NCCCCCCN
How it was run: as §1

[4] = compound: CC(C)C[C@@H](C=O)NC(=O)[C@H](CC(C)C)NC(=O)[C@H](CC(C)C)NC(=O)OCc1ccccc1
How it was run: as §1

pinometostat = compound: CC(C)N(C[C@H]1O[C@@H](n2cnc3c(N)ncnc32)[C@H](O)[C@@H]1O)[C@H]1C[C@@H](CCc2nc3cc(C(C)(C)C)ccc3[nH]2)C1 [pinometostat]
How it was run: as §1

[5] = compound: CC1=C(C(CC(=O)N1)C2=CC=C(C=C2)C(F)(F)F)C(=O)NC3=C(C=C4C(=C3)C=NN4)F
How it was run: as §1

[6] = compound: CC1=C(C2=C(C=C1)C(=O)C3=CC=CC=C3N2CCCN)C
How it was run: as §1

Measured: log2 fold change

WDCP (UniProt Q9H6R7)
Sequence of UniProt Q9H6R7 (Q9H6R7 whole entry, looked up): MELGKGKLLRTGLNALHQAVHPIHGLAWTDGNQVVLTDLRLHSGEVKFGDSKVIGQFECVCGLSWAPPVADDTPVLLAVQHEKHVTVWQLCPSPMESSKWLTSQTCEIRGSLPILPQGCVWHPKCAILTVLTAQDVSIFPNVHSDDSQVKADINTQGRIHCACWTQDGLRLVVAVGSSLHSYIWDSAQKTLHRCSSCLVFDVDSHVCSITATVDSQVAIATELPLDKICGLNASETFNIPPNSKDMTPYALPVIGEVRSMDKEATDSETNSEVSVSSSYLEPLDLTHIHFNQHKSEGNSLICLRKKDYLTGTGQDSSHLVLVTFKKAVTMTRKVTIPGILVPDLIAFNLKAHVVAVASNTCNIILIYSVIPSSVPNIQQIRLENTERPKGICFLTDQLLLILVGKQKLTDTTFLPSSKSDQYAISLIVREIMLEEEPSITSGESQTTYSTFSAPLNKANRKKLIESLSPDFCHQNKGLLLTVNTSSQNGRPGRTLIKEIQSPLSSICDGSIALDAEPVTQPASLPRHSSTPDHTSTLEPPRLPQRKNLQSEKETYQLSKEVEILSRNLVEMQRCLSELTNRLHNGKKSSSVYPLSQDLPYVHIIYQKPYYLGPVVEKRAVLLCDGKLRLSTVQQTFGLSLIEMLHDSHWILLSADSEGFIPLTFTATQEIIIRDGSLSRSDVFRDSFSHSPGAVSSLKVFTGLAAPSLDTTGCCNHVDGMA
inactive: IRAK-1-4 Inhibitor I -0.01 | ibrutinib -0.038 | [1] 0.078 | ralimetinib -0.006 | [2] -0.053 | [3] 0.032 | [4] 0.014 | pinometostat 0.076 | [5] 0.055 | [6] 0.023

U2AF2 (UniProt P26368)
active: [1] -0.313
inactive: IRAK-1-4 Inhibitor I -0.069 | ibrutinib 0.029 | ralimetinib 0.03 | [2] -0.011 | [3] -0.102 | [4] 0.028 | pinometostat 0.03 | [5] -0.04 | [6] 0.192

UBAP1 isoform 4 (UniProt Q9NZ09)
Sequence of UniProt Q9NZ09 (Q9NZ09 whole entry, looked up): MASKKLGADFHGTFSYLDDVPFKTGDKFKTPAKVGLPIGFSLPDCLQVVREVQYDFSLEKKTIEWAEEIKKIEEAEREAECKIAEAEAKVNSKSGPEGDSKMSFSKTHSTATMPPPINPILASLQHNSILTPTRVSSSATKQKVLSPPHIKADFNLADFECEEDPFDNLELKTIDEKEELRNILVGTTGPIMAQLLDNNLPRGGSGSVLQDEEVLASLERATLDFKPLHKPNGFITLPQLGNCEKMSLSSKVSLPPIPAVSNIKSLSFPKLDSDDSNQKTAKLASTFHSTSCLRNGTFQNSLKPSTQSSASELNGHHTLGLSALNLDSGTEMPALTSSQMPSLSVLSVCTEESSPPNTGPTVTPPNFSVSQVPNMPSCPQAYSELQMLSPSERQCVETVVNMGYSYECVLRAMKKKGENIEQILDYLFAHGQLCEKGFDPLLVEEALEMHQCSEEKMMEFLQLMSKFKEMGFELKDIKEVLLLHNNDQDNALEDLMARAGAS
inactive: IRAK-1-4 Inhibitor I -0.058 | ibrutinib 0.07 | [1] -0.001 | ralimetinib -0.024 | [2] -0.044 | [3] -0.087 | [4] 0.107 | pinometostat 0.018 | [5] 0.184 | [6] -0.112

TP53BP1 isoform 2 (UniProt Q12888)
active: [6] -0.337
inactive: IRAK-1-4 Inhibitor I -0.059 | ibrutinib -0.046 | [1] -0.002 | ralimetinib 0.056 | [2] -0.024 | [3] -0.089 | [4] 0.019 | pinometostat 0.021 | [5] 0.003

UCHL5 (UniProt Q9Y5K5)
Sequence of UniProt Q9Y5K5 (Q9Y5K5 whole entry, looked up): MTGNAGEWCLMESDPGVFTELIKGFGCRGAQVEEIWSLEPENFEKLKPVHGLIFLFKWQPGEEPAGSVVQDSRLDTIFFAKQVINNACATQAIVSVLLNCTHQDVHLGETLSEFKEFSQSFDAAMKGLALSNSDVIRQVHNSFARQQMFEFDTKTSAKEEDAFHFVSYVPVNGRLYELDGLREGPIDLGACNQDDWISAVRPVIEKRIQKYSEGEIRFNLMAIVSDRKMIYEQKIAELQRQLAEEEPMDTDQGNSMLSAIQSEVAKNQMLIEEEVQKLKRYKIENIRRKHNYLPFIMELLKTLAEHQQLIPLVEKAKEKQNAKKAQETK
inactive: IRAK-1-4 Inhibitor I -0.041 | ibrutinib -0.051 | [1] -0.012 | ralimetinib 0.03 | [2] -0.028 | [3] -0.161 | [4] 0.054 | pinometostat -0.004 | [5] -0.004 | [6] -0.018

VPS16 (UniProt Q9H269)
inactive: IRAK-1-4 Inhibitor I 0.028 | ibrutinib -0.073 | [1] -0.02 | ralimetinib 0.043 | [2] -0.154 | [3] -0.29 | [4] -0.035 | pinometostat 0.1 | [5] 0.006 | [6] 0.061

TRMT61A (UniProt Q96FX7)
Sequence of UniProt Q96FX7 (Q96FX7 whole entry, looked up): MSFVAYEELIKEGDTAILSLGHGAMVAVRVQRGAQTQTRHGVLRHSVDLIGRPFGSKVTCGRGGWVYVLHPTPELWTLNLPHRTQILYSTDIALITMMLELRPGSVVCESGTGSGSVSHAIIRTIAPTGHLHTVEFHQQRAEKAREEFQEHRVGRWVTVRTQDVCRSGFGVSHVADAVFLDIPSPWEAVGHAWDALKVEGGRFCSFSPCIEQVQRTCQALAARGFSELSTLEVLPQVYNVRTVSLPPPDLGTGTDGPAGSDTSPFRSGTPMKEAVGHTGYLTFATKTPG
inactive: IRAK-1-4 Inhibitor I 0.07 | ibrutinib 0.14 | [1] -0.002 | ralimetinib 0.06 | [2] 0.109 | [3] -0.099 | [4] 0.086 | pinometostat 0.188 | [5] -0.034 | [6] -0.401

XPOT (UniProt O43592)
inactive: IRAK-1-4 Inhibitor I -0.035 | ibrutinib -0.061 | [1] 0.064 | ralimetinib -0.079 | [2] -0.146 | [4] 0.053 | pinometostat 0.03 | [5] 0.001 | [6] 0.033
active: [3] -0.345

TPR (UniProt P12270)
inactive: IRAK-1-4 Inhibitor I 0.03 | ibrutinib -0.048 | [1] 0.247 | ralimetinib 0.058 | [2] 0.121 | [3] 0.091 | [4] 0.024 | pinometostat -0.001 | [5] -0.045 | [6] -0.122

UTP14A (UniProt Q9BVJ6)
Sequence of UniProt Q9BVJ6 (Q9BVJ6 whole entry, looked up): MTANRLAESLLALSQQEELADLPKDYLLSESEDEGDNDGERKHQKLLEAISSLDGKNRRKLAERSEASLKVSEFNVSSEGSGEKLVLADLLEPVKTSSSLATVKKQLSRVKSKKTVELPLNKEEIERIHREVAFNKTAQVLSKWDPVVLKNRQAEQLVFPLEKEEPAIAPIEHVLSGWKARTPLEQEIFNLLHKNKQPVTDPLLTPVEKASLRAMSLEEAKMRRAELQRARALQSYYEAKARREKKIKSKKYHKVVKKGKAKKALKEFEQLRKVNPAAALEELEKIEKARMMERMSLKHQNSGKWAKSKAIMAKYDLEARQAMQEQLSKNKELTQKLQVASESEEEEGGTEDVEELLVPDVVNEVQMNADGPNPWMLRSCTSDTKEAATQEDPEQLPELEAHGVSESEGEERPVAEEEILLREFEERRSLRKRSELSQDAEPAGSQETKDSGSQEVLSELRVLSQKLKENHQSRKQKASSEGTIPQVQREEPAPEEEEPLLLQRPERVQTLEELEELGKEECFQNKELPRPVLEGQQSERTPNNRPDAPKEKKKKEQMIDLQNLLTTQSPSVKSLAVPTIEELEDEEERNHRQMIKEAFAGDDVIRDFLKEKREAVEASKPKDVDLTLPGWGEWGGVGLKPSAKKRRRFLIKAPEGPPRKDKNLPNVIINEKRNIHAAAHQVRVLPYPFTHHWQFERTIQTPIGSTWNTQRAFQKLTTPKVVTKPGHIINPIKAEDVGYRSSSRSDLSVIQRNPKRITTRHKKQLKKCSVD
active: [6] -0.708
inactive: IRAK-1-4 Inhibitor I -0.13 | ibrutinib -0.026 | [1] 0.088 | ralimetinib 0.11 | [2] 0.007 | [3] -0.113 | [4] 0.154 | pinometostat 0.262 | [5] 0.065

TNPO1 (UniProt Q92973)
Sequence of UniProt Q92973 (Q92973 whole entry, looked up): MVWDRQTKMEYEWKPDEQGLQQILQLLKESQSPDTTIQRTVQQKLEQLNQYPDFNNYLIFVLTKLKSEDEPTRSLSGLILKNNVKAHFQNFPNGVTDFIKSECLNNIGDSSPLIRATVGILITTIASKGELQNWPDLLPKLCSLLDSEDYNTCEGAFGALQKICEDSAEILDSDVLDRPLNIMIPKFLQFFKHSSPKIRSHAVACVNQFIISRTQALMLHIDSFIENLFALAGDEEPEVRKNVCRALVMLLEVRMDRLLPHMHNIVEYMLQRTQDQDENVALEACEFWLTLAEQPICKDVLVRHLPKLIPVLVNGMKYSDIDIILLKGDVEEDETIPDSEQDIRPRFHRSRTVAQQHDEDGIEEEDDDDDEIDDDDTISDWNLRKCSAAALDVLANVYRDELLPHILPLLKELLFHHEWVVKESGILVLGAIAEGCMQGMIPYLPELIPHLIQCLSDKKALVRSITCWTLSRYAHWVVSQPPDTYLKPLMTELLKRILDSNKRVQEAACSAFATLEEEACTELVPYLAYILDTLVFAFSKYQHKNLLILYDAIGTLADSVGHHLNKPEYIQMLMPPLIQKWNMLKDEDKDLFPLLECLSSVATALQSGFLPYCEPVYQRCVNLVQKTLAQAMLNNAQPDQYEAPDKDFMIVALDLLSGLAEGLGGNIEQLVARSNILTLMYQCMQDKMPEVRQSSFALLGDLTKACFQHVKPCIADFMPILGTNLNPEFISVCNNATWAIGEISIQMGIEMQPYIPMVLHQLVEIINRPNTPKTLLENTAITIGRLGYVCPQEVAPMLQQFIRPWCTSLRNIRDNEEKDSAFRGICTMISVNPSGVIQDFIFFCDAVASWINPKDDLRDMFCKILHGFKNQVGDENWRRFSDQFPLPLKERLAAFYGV
active: [6] -0.231
inactive: IRAK-1-4 Inhibitor I 0.01 | ibrutinib 0.001 | [1] 0.043 | ralimetinib -0.01 | [2] -0.029 | [3] -0.193 | [4] -0.011 | pinometostat -0.006 | [5] 0.032

TRIP10 isoform 2 (UniProt Q15642)
inactive: IRAK-1-4 Inhibitor I 0.09 | ibrutinib -0.032 | [1] -0.078 | ralimetinib 0.143 | [2] 0.004 | [3] 0.204 | [4] -0.118 | pinometostat -0.027 | [5] 0.118 | [6] -0.01

TOM1 isoform 2 (UniProt O60784)
Sequence of UniProt O60784 (O60784 whole entry, looked up): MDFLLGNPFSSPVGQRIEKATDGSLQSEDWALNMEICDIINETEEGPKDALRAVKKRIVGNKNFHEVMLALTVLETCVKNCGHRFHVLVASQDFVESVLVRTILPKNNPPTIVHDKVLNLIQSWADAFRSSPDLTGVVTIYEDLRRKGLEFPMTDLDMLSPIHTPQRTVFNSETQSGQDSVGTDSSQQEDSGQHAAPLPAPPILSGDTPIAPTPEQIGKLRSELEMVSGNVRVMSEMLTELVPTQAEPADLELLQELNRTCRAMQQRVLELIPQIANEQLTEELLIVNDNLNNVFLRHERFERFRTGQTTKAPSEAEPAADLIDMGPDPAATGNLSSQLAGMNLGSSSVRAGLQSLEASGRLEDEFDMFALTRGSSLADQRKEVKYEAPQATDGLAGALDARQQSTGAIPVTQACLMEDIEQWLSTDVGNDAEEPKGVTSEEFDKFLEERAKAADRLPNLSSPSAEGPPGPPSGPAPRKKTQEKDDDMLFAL
inactive: IRAK-1-4 Inhibitor I 0.101 | ibrutinib 0.013 | [1] 0.028 | ralimetinib 0.071 | [2] -0.017 | [3] -0.302 | [4] 0.033 | pinometostat 0.023 | [5] -0.006 | [6] 0.16

USP15 (UniProt Q9Y4E8)
Sequence of UniProt Q9Y4E8 (Q9Y4E8 whole entry, looked up): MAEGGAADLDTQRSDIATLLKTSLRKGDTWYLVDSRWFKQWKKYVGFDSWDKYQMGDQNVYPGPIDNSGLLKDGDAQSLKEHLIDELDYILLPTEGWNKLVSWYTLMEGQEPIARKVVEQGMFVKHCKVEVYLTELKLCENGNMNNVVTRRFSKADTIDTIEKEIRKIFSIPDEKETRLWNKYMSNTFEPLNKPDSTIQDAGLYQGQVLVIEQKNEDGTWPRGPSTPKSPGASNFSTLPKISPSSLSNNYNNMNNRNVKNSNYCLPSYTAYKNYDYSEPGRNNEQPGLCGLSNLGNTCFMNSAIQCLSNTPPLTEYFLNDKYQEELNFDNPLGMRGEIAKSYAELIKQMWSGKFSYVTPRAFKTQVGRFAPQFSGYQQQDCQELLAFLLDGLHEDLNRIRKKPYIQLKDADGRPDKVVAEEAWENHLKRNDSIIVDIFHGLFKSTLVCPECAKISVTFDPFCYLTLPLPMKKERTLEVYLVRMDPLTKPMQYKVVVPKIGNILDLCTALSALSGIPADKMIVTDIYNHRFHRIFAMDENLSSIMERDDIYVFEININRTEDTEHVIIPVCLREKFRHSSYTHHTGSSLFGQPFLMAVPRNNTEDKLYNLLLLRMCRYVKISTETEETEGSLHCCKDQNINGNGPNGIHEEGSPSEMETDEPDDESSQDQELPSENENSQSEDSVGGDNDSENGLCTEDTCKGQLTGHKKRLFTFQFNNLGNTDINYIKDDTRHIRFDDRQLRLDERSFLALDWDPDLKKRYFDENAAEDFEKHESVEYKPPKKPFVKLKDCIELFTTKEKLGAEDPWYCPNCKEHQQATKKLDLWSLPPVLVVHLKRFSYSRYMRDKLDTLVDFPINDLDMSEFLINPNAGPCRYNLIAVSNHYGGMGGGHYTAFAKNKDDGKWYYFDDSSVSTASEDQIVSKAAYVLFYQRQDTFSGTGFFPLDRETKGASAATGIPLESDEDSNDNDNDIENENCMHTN
inactive: IRAK-1-4 Inhibitor I -0.028 | ibrutinib -0.034 | [1] 0.008 | ralimetinib -0.004 | [2] -0.067 | [3] -0.154 | [4] 0.012 | pinometostat 0.012 | [5] 0 | [6] -0.019

TMEM263 (UniProt Q8WUH6)
inactive: IRAK-1-4 Inhibitor I 0.083 | ibrutinib 0 | [1] 0.026 | ralimetinib -0.092 | [2] -0.303 | [4] 0.029 | pinometostat 0.001 | [5] 0.092 | [6] 0.037
active: [3] -1.03
